Assay results published in PubChem BioAssay (NCATS).
Inconclusive results are not listed. Unmarked numbers belong to inactive results. Activity calls are given as the source filed them. The call rests on the fitted dose curve; in most records, active means well fitted inhibition curve with a large enough effect; inconclusive means small, poorly fitted or top-dose-only effect; inactive means flat fitted curve, though single readings scatter.

Experiments:
CRL-7250 = normal cell line; assay: Cytotoxic Profiling of Annotated Libraries Using Quantitative High-Throughput Screening (AID 1296008); details: Five cell lines viability, CellTiter-Glo ATP luminescence, 48-72 h; max response: stronger effect = lower value; further: potency means the concentration at half of the fitted maximal effect; on max response: on the % scale 0 is the no-effect control and ±100 the full control effect
Outline: (§1)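 Compounds were pin-transferred onto cells and incubated 48 or 72 hr at 37 degree Celsius, 95% humidity. CellTiter-Glo was added, plates sat 10 min at room temperature, then ATP-coupled luminescence was imaged as the viability read-out.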

HEK293 = assay: as above; details: Five cell lines viability, CellTiter-Glo ATP luminescence, 48-72 h; max response: stronger effect = lower value
Outline: as §1

HaCat [1] = assay: as above; details: Five cell lines viability, CellTiter-Glo ATP luminescence, 48-72 h; max response: stronger effect = lower value
Outline: as §1

KB-3-1 = assay: as above; details: Five cell lines viability, CellTiter-Glo ATP luminescence, 48-72 h; max response: stronger effect = lower value
Outline: as §1

NIH3T3 = assay: as above; details: Five cell lines viability, CellTiter-Glo ATP luminescence, 48-72 h; max response: stronger effect = lower value
Outline: as §1

HACAT [2] = assay: qHTS assay to identify novel small-molecules to repurpose for Merkel cell carcinoma treatment (AID 1296009); details: MCC and control cell lines, CellTiter-Glo viability, 72 h; at 44.8 µM (top of the series) unless noted
Outline: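 Luminescence from CellTiter-Glo, read 10 min after addition at room temperature, reported viability following a 72 hr, 37 degree celsius treatment with NPC or MIPE compounds in titration; values normalized to plate controls.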
Further: nearly all actives have a fitted effect of over 60% in size.

Q: Which results are given for `CCC(C)C(C(=O)O)N1Cc2c(OCC=C(C)C)c(C)c(OC)c(C(=O)O)c2C1=O` (configuration not stated)?
A: max response (CRL-7250): 0.564%; max response (HEK293): -3.21%; outcome (HaCat [1]): inactive; outcome (KB-3-1): inactive; max response (NIH3T3): -10.1%; outcome (HACAT [2]): inactive [at 17.4 µM]

Q: `O=S(=O)(O)c1ccc(Nc2ncnc3c2ncn3[C@@H]2O[C@H](CO)[C@@H](O)[C@H]2O)cc1` was tested. Which outcome (CRL-7250) did it give?
A: inactive

Q: What about the max response (HEK293) of the same compound?
A: -6.97%

Q: What about the max response (HaCat [1]) of the same compound?
A: -25.7%

Q: What about the outcome (KB-3-1) of the same compound?
A: inactive

Q: What about the outcome (NIH3T3) of the same compound?
A: inactive

Q: For `COc1ccc(CC(=O)NCc2ccccc2-c2ccccc2C(=O)NCCc2cccnc2)cc1`, which max response (CRL-7250) is on record?
A: -3.16%

Q: What about the max response (HEK293) of the same compound?
A: -0.81%

Q: And the outcome (HaCat [1])?
A: inactive

Q: What about the max response (KB-3-1) of the same compound?
A: -4.64%

Q: What about the outcome (NIH3T3) of the same compound?
A: inactive

Q: And the outcome (HACAT [2])?
A: inactive

Q: For `O=C(OC[C@H]1O[C@@H](Oc2ccccc2COC(=O)C2(O)C=CCCC2O)[C@H](O)[C@@H](O)[C@@H]1O)c1ccccc1` (some centres not stated), which outcome (CRL-7250) is on record?
A: inactive

Q: What about the max response (HEK293) of the same compound?
A: -3.05%

Q: And the max response (HaCat [1])?
A: 3.77%

Q: And the max response (KB-3-1)?
A: 1.49%

Q: What about the outcome (NIH3T3) of the same compound?
A: inactive

Q: Which results are given for `CC(NC(=O)[C@H](Cc1ccccc1)NC(=O)OCc1ccccc1)C(=O)CF` (some centres not stated)?
A: outcome (CRL-7250): inactive; max response (HEK293): -1.18%; outcome (HaCat [1]): inactive; outcome (KB-3-1): inactive; max response (NIH3T3): 2.43%; outcome (HACAT [2]): inactive

Q: For `C/C=C/C=C/C=C/C(=O)O[C@@H]1C=C(CO)[C@](O)(CO)[C@@]2(C)CCCC(C)(C)[C@H]12`, which max response (CRL-7250) is on record?
A: -5.67%

Q: And the Potency (HEK293)?
A: 12.8 µM (active)

Q: And the max response (HaCat [1])?
A: -1.12%

Q: And the outcome (KB-3-1)?
A: inactive

Q: What about the outcome (NIH3T3) of the same compound?
A: inactive

Q: How did the outcome (CRL-7250) turn out when `CC1CCCCCCCc2cc(O)cc(O)c2C(=O)O1` (configuration not stated) was run?
A: inactive

Q: And the max response (HEK293)?
A: 0.839%

Q: And the outcome (HaCat [1])?
A: inactive

Q: And the outcome (KB-3-1)?
A: inactive

Q: What about the max response (NIH3T3) of the same compound?
A: 0.752%

Q: What about the outcome (HACAT [2]) of the same compound?
A: inactive

Q: `CC(O)CCc1ccc(O[C@@H]2O[C@H](CO)[C@@H](O)[C@H](O)[C@H]2O)cc1` (some centres not stated) was tested. Which max response (CRL-7250) did it give?
A: 0.631%

Q: And the max response (HEK293)?
A: 3.66%

Q: And the outcome (HaCat [1])?
A: inactive

Q: And the max response (KB-3-1)?
A: 2.69%

Q: And the max response (NIH3T3)?
A: -0.367%

Q: What about the outcome (HACAT [2]) of the same compound?
A: inactive

Q: With `CC(=O)OCC1OC(O[C@H]2CC[C@]34C[C@]35CC(O)[C@]3(C)[C@@H]([C@H](C)CC/C=C(\C)C(=O)O)C(O)C[C@@]3(C)C5CC[C@H]4C2(C)C)C(O)C(O)C1OC1OCC(O)C(O)C1O` (some centres not stated) as the compound, how does the max response (CRL-7250) read?
A: -0.106%

Q: What about the max response (HEK293) of the same compound?
A: -3.14%

Q: What about the max response (HaCat [1]) of the same compound?
A: 2.3%

Q: And the max response (KB-3-1)?
A: 7.5%

Q: What about the outcome (NIH3T3) of the same compound?
A: inactive

Q: What does the source list for `C/C=C1\[C@H](O[C@@H]2O[C@H](CO)[C@@H](O)[C@H](O)[C@H]2O)OC=C(C(=O)O)[C@H]1CC(=O)OCCc1ccc(O)cc1`?
A: max response (CRL-7250): -6.03%; max response (HEK293): -5.51%; outcome (HaCat [1]): inactive; max response (KB-3-1): -0.266%; outcome (NIH3T3): inactive; outcome (HACAT [2]): inactive [at 17.4 µM]

Q: With `CC1=C2C(=O)C=C(CO)C2[C@H]2OC(=O)[C@H](C)[C@@H]2[C@@H](OC(=O)Cc2ccc(O)cc2)C1` (some centres not stated) as the compound, how does the outcome (CRL-7250) read?
A: inactive

Q: What about the max response (HEK293) of the same compound?
A: -2.2%

Q: And the max response (HaCat [1])?
A: 3.29%

Q: What about the outcome (KB-3-1) of the same compound?
A: inactive

Q: And the outcome (NIH3T3)?
A: inactive

Q: With `CSC(=O)OCC1=C[C@@H]2OC(=O)C3=CO[C@@H](O[C@@H]4O[C@H](CO)[C@@H](O)[C@H](O)[C@H]4O)[C@H]1[C@@H]32` as the compound, how does the max response (CRL-7250) read?
A: -1.2%

Q: And the max response (HEK293)?
A: -0.187%

Q: And the outcome (HaCat [1])?
A: inactive

Q: And the outcome (KB-3-1)?
A: inactive

Q: And the max response (NIH3T3)?
A: 1.53%

Q: And the outcome (HACAT [2])?
A: inactive [at 17.4 µM]

Q: `CC1=CC(=O)C2C(C)(C)CCC[C@]2(C)[C@H]1CC[C@H](C)CC(=O)O` (some centres not stated) was tested. Which max response (CRL-7250) did it give?
A: -2.16%

Q: And the max response (HEK293)?
A: -12.7%

Q: And the outcome (HaCat [1])?
A: inactive

Q: And the outcome (KB-3-1)?
A: inactive

Q: And the outcome (NIH3T3)?
A: inactive

Q: And the outcome (HACAT [2])?
A: inactive

Q: Which results are given for `CC1(C)C2CC[C@]3(C)C(C(=O)C=C4[C@H]5C[C@@](C)(C(=O)O)CC[C@]5(C)CC[C@]43C)[C@@]2(C)CC[C@@H]1O` (some centres not stated)?
A: outcome (CRL-7250): inactive; max response (HEK293): -0.352%; outcome (HaCat [1]): inactive; outcome (KB-3-1): inactive; max response (NIH3T3): 2.21%; outcome (HACAT [2]): inactive [at 17.4 µM]

Q: With `COc1ccc(N2CCN(CCCNC(=O)Cn3c(=O)c4cccn4c4c(C)ccnc43)CC2)cc1` as the compound, how does the max response (CRL-7250) read?
A: -6.16%

Q: And the max response (HEK293)?
A: -13.3%

Q: What about the outcome (HaCat [1]) of the same compound?
A: inactive

Q: What about the max response (KB-3-1) of the same compound?
A: 6.93%

Q: What about the outcome (NIH3T3) of the same compound?
A: inactive

Q: And the outcome (HACAT [2])?
A: inactive

Q: What does the source list for `C=C1[C@H](OC(C)=O)[C@H]2[C@@H](OC(C)=O)C(C)C[C@]2(OC(C)=O)C(=O)[C@H](C)/C=C/C(C)(C)C(=O)[C@H](OC(=O)C(C)C)[C@H]1OC(C)=O` (some centres not stated)?
A: max response (CRL-7250): 2.65%; max response (HEK293): -3.57%; outcome (HaCat [1]): inactive; outcome (KB-3-1): inactive; outcome (NIH3T3): inactive; outcome (HACAT [2]): inactive [at 17.4 µM]

Q: Which max response (CRL-7250) does the source give for `CN(C)CCC[C@]1(c2ccc(F)cc2)OCc2cc(C#N)ccc21` here?
A: 1.86%

Q: What about the max response (HEK293) of the same compound?
A: -1.92%

Q: What about the outcome (HaCat [1]) of the same compound?
A: inactive

Q: And the max response (KB-3-1)?
A: -2.48%

Q: What about the outcome (NIH3T3) of the same compound?
A: inactive

Q: What about the outcome (HACAT [2]) of the same compound?
A: inactive
